Source: PubChem BioAssay (NCI)
Compounds without any hit were thinned out: in the full panel of roughly 79,000, 15% have a hit. Calls of active or inactive are those of the source. Cut-off read from the data, not from the text of the source: active = growth inhibition above about 70%; inactive = the rest.

Key:
[1] = NCI Yeast Anticancer Drug Screen. Data for the wt1 strain (AID 149);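 note: 0% = growth of vehicle-treated wt1 cultures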; details: S. cerevisiae wt1 strain (SPY 50644) growth inhibition, active compounds read high
Method in brief: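 Each compound is tested on wt1 yeast and the loss of growth versus vehicle gives the inhibition value.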

[2] = NCI Yeast Anticancer Drug Screen. Data for the rad50EPP+ strain (AID 151);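 note: 0% = growth of vehicle-treated control cultures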; details: S. cerevisiae rad50 mutant strain, active compounds read high
Method in brief: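 Growth inhibition read against vehicle controls in rad50EPP+ yeast, a strain altered in DNA damage repair, after compound exposure.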

[3] = NCI Yeast Anticancer Drug Screen. Data for the mgt1 strain (AID 153); details: S. cerevisiae mgt1 mutant growth inhibition, active compounds read high
Method in brief: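 mgt1 yeast grown with test compound; read-out is growth inhibition versus vehicle-treated cultures.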

[4] = NCI Yeast Anticancer Drug Screen. Data for the rad50 strain (AID 155);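 note: 0% = growth of vehicle-only cultures of the same strain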; details: S. cerevisiae rad50 strain growth inhibition, active compounds read high
Method in brief: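 Vehicle-treated cultures provide the reference for the growth inhibition reported for compound-exposed, repair-deficient yeast.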

[5] = NCI Yeast Anticancer Drug Screen. Data for the mec2-1 strain (AID 157); details: S. cerevisiae mec2-1 strain, active compounds read high
Method in brief: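 Yeast mec2-1 mutant treated with compound. Readout: growth inhibition vs vehicle controls.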

[6] = NCI Yeast Anticancer Drug Screen. Data for the rad14 strain (AID 159);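 note: 0% = growth of vehicle-treated control cultures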; details: S. cerevisiae rad14 strain growth inhibition, active compounds read high
Method in brief: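 Inhibition of growth is reported for a repair-deficient yeast mutant following compound treatment, calculated relative to cultures that received vehicle.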

[7] = NCI Yeast Anticancer Drug Screen. Data for the sgs1 mgt1 strain (AID 161);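 note: 0% = growth of cultures given vehicle only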; details: S. cerevisiae sgs1 mgt1 strain, active compounds read high
Method in brief: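 Test agents were incubated with a DNA-repair-mutant yeast strain. Growth was then read and compared against vehicle-treated controls.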

[8] = NCI Yeast Anticancer Drug Screen. Data for the CLN2oe strain (AID 163);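 note: 0% = growth of vehicle-only control cultures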; details: S. cerevisiae CLN2oe strain, active compounds read high
Method in brief: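 Read-out: yeast growth inhibition, expressed relative to vehicle-only controls. The strain bears an engineered cell-cycle alteration.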

[9] = NCI Yeast Anticancer Drug Screen. Data for the cln2 rad14 strain (AID 165);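 note: 0% = growth equal to vehicle treated cultures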; details: S. cerevisiae cln2 rad14 strain, active compounds read high
Method in brief: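 cln2 rad14 yeast strain; compound exposure; growth inhibition read vs vehicle controls.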

[10] = NCI Yeast Anticancer Drug Screen. Data for the bub3 strain (AID 167); details: S. cerevisiae bub3 mutant strain, active compounds read high
Method in brief: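 Mutant yeast screening strain plus compound; vehicle-treated cultures serve as the 0% inhibition reference.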

[11] = NCI Yeast Anticancer Drug Screen. Data for the wt2 strain (AID 169); details: S. cerevisiae wt2 strain growth inhibition, active compounds read high
Method in brief: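 Read-out: growth inhibition versus vehicle-treated control cultures after compound exposure of the yeast strain.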

[12] = NCI Yeast Anticancer Drug Screen. Data for the sgs1 strain (AID 173);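 note: 0% = growth of vehicle-only control cultures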; details: S. cerevisiae sgs1 mutant, active compounds read high
Method in brief: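 Read-out: yeast growth inhibition relative to vehicle controls, following compound exposure of a strain with a defined DNA repair/cell cycle alteration.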

[13] = NCI Yeast Anticancer Drug Screen. Data for the mlh1 rad18 strain (AID 175); details: S. cerevisiae mlh1 rad18 strain growth inhibition, active compounds read high
Method in brief: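 Yeast w/ defined DNA-repair lesions; compound exposure; growth vs vehicle controls → % inhibition.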

[14] = NCI Yeast Anticancer Drug Screen. Data for the rad18 strain (AID 177); details: S. cerevisiae rad18 mutant growth inhibition, active compounds read high
Method in brief: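 Readout: growth inhibition vs vehicle controls. Cells: genetically altered yeast strain, DNA repair defect.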

[15] = NCI Yeast Anticancer Drug Screen. Data for the mlh1 strain (AID 171);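 note: 0% = growth of vehicle-treated control cultures of the same strain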; details: S. cerevisiae mlh1 strain growth inhibition, active compounds read high
Method in brief: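 Read-out: growth inhibition versus vehicle controls. Strain: engineered yeast with a defined DNA repair or cell cycle defect, compound-treated.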

[16] = at 5.0 µM (retest, dose inferred, filed as 0.5)
[17] = at 50.0 µM (retest, dose inferred, filed as 5.0)

Measured: growth inhibition

CCCCCCC=C(C(=O)OCC)C(=O)OCC
active: [13]; [17] 85% | [13]; at 50.0 µM 76.3%
inactive: [1]; at 1.2 µM -2% | [1]; at 3.7 µM -3% | [1]; at 11.0 µM -6% | [1]; at 33.0 µM -7% | [1]; at 100.0 µM 4% | [2]; at 1.2 µM -1% | [2]; at 3.7 µM 4% | [2]; at 11.0 µM 7% | [2]; at 33.0 µM 14% | [2]; at 100.0 µM 24% | [3]; at 1.2 µM -1% | [3]; at 3.7 µM -3% | [3]; at 11.0 µM 0% | [3]; at 33.0 µM -5% | [3]; at 100.0 µM 13% | [4]; at 1.2 µM -2% | [4]; at 3.7 µM -3% | [4]; [16] -18% | [4]; at 11.0 µM -3% | [4]; at 33.0 µM -5% | [4]; [17] 11% | [4]; at 50.0 µM -8.3% | [4]; at 100.0 µM 22% | [5]; at 1.2 µM -1% | [5]; at 3.7 µM 1% | [5]; [16] -8% | [5]; at 11.0 µM -2% | [5]; at 33.0 µM 5% | [5]; [17] 46% | [5]; at 50.0 µM 38% | [5]; at 100.0 µM 22% | [6]; at 1.2 µM -3% | [6]; at 3.7 µM -4% | [6]; at 11.0 µM -2% | [6]; at 33.0 µM 2% | [6]; at 100.0 µM 13% | [7]; [16] -11% | [7]; [17] 68% | [7]; at 50.0 µM 42% | [8]; at 1.2 µM -4% | [8]; at 3.7 µM -4% | [8]; at 11.0 µM -8% | [8]; at 33.0 µM -10% | [8]; at 100.0 µM 3% | [9]; [16] -13% | [9]; [17] 19% | [9]; at 50.0 µM 18.1% | [10]; at 1.2 µM 0% | [10]; at 3.7 µM 0% | [10]; [16] -6% | [10]; at 11.0 µM -1% | [10]; at 33.0 µM 1% | [10]; [17] 18% | [10]; at 50.0 µM 63% | [10]; at 100.0 µM 17% | [11]; at 1.2 µM -2% | [11]; at 3.7 µM -3% | [11]; at 11.0 µM -5% | [11]; at 33.0 µM -4% | [11]; at 100.0 µM 16% | [12]; at 1.2 µM -1% | [12]; at 3.7 µM -1% | [12]; at 11.0 µM 1% | [12]; at 33.0 µM 5% | [12]; at 100.0 µM 30% | [13]; [16] -3% | [14]; at 1.2 µM -1% | [14]; at 3.7 µM 5% | [14]; at 11.0 µM 8% | [14]; at 33.0 µM 14% | [14]; at 100.0 µM 32%

CC(C)CCC[C@@H](C)[C@H]1CC[C@H]2[C@@H]3CC[C@H]4C[C@H](N)CC[C@]4(C)[C@H]3CC[C@]12C
inactive: [1]; at 1.2 µM -1% | [1]; at 3.7 µM 0% | [1]; at 11.0 µM -3% | [1]; at 33.0 µM -2% | [1]; at 100.0 µM 1% | [2]; at 1.2 µM 0% | [2]; at 3.7 µM 2% | [2]; at 11.0 µM 7% | [2]; at 33.0 µM 7% | [2]; at 100.0 µM 7% | [3]; at 1.2 µM -3% | [3]; at 3.7 µM -2% | [3]; at 11.0 µM -2% | [3]; at 33.0 µM -2% | [3]; at 100.0 µM 2% | [4]; at 1.2 µM 1% | [4]; at 3.7 µM 4% | [4]; [16] -19% | [4]; at 11.0 µM 4% | [4]; at 33.0 µM -2% | [4]; [17] 49% | [4]; at 50.0 µM 27.1% | [4]; at 100.0 µM -2% | [5]; at 1.2 µM 0% | [5]; at 3.7 µM -1% | [5]; [16] -9% | [5]; at 11.0 µM -2% | [5]; at 33.0 µM -2% | [5]; [17] -12% | [5]; at 50.0 µM 46.2% | [5]; at 100.0 µM -3% | [6]; at 1.2 µM -1% | [6]; at 3.7 µM 1% | [6]; at 11.0 µM -1% | [6]; at 33.0 µM -4% | [6]; at 100.0 µM -1% | [7]; [16] -9% | [7]; [17] 53% | [7]; at 50.0 µM -1.6% | [9]; [16] -10% | [9]; [17] -3% | [9]; at 50.0 µM 19.2% | [10]; at 1.2 µM -2% | [10]; at 3.7 µM -4% | [10]; [16] -3% | [10]; at 11.0 µM -6% | [10]; at 33.0 µM -4% | [10]; [17] 52% | [10]; at 50.0 µM 15.1% | [10]; at 100.0 µM -2% | [11]; at 1.2 µM 8% | [11]; at 3.7 µM -8% | [11]; at 11.0 µM 6% | [11]; at 33.0 µM -4% | [11]; at 100.0 µM 5% | [15]; at 1.2 µM -2% | [15]; at 3.7 µM -2% | [15]; at 11.0 µM -4% | [15]; at 33.0 µM -7% | [15]; at 100.0 µM -3% | [12]; at 1.2 µM -3% | [12]; at 3.7 µM -22% | [12]; at 11.0 µM 6% | [12]; at 33.0 µM 6% | [12]; at 100.0 µM 13% | [13]; [16] 2% | [13]; [17] 55% | [13]; at 50.0 µM 39.9% | [14]; at 1.2 µM -1% | [14]; at 3.7 µM 0% | [14]; at 11.0 µM 3% | [14]; at 33.0 µM -6% | [14]; at 100.0 µM 3%
